According to the supplement of paper PMC9492666:
Counter-ions that a name gives are not always drawn.

Assays:
HCC1937 = experiment: relative cell viability, compound + erastin, vs DMSO (fraction of DMSO control); higher = less growth inhibition; conditions: 72 h
MDA-MB-231 = experiment: as above; conditions: 72 h
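Also: viability read by CCK-8 kit in 96-well plates, part of a combination screen pairing lipid-metabolism-targeting compounds with erastin.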

Structure (SMILES)	relative cell viability (HCC1937)	relative cell viability (MDA-MB-231)
C=CCc1ccc(O)c(-c2cc(CC=C)ccc2O)c1 [Magnolol] + CCOc1ccccc1-n1c(C(C)N2CCN(C(=O)COc3ccc(Cl)cc3)CC2)nc2ccccc2c1=O [erastin]	0.99	1.02
COc1ccc(CN2CCC(c3ccc4nc(C(=O)N5CCN(Cc6ccc(C(F)(F)F)cc6)CC5)[nH]c4c3)CC2)cn1 + CCOc1ccccc1-n1c(C(C)N2CCN(C(=O)COc3ccc(Cl)cc3)CC2)nc2ccccc2c1=O [erastin]	0.569	0.585
COc1ccc2c(c1)CCC1C2CCC2(C)C(NCCCCCCN3C(=O)C=CC3=O)CCC12 (centres undefined) + CCOc1ccccc1-n1c(C(C)N2CCN(C(=O)COc3ccc(Cl)cc3)CC2)nc2ccccc2c1=O [erastin]	0.47	0.67
O=C(CBr)c1ccc(O)cc1 [PTP Inhibitor I] + CCOc1ccccc1-n1c(C(C)N2CCN(C(=O)COc3ccc(Cl)cc3)CC2)nc2ccccc2c1=O [erastin]	0.717	0.64
O=C(O)C(O)Cc1ccc(O)c(O)c1 (centres undefined) [Sodium Danshensu] + CCOc1ccccc1-n1c(C(C)N2CCN(C(=O)COc3ccc(Cl)cc3)CC2)nc2ccccc2c1=O [erastin]	0.746	0.968
CC(=O)Nc1nc(C)c(S(=O)(=O)Nc2ccc(C(O)(C(F)(F)F)C(F)(F)F)cc2)s1 + CCOc1ccccc1-n1c(C(C)N2CCN(C(=O)COc3ccc(Cl)cc3)CC2)nc2ccccc2c1=O [erastin]	0.956	1.1
Cc1nc2ccc(C(=O)N3CCC4(CC3)CC(=O)c3c(cnn3C(C)C)C4)cc2[nH]1 + CCOc1ccccc1-n1c(C(C)N2CCN(C(=O)COc3ccc(Cl)cc3)CC2)nc2ccccc2c1=O [erastin]	0.619	0.733
Cc1cc(C)c(S(=O)(=O)N(CCc2cccc(Br)c2)Cc2ccc(-c3cccc(S(C)(=O)=O)c3)cc2)c(C)c1 + CCOc1ccccc1-n1c(C(C)N2CCN(C(=O)COc3ccc(Cl)cc3)CC2)nc2ccccc2c1=O [erastin]	0.537	0.777
CCCc1cc(-c2nc(-c3ccc(C)cc3)cs2)ccn1 [Fatostatin] + CCOc1ccccc1-n1c(C(C)N2CCN(C(=O)COc3ccc(Cl)cc3)CC2)nc2ccccc2c1=O [erastin]	0.534	0.595
O=C(Nc1ccccc1)N1CCN(c2nc(-c3ccccc3)ns2)CC1 + CCOc1ccccc1-n1c(C(C)N2CCN(C(=O)COc3ccc(Cl)cc3)CC2)nc2ccccc2c1=O [erastin]	0.559	0.353
N#Cc1c(O)c2c(-c3ccc(-c4ccccc4O)cc3)csc2[nH]c1=O + CCOc1ccccc1-n1c(C(C)N2CCN(C(=O)COc3ccc(Cl)cc3)CC2)nc2ccccc2c1=O [erastin]	0.521	0.51
CCN(CC)CCCC(C)Nc1c2ccc(Cl)cc2nc2ccc(OC)cc12 (centres undefined) [Quinacrine dihydrochloride] + CCOc1ccccc1-n1c(C(C)N2CCN(C(=O)COc3ccc(Cl)cc3)CC2)nc2ccccc2c1=O [erastin]	0.164	0.299
Cc1nc(-c2nc(-c3ccc(OC(F)(F)F)cc3)no2)nn1Cc1cccc(N2CCC(S(C)(=O)=O)CC2)c1 + CCOc1ccccc1-n1c(C(C)N2CCN(C(=O)COc3ccc(Cl)cc3)CC2)nc2ccccc2c1=O [erastin]	0.647	0.621
O=C(CC(C(=O)O)c1c[nH]c2ccccc12)c1ccc(F)cc1F (centres undefined) [Mitochonic acid 5] + CCOc1ccccc1-n1c(C(C)N2CCN(C(=O)COc3ccc(Cl)cc3)CC2)nc2ccccc2c1=O [erastin]	0.931	1
CCCCCCCCCCC#CC#CCCCCCCCCC(=O)O [10,12-Tricosadiynoic acid] + CCOc1ccccc1-n1c(C(C)N2CCN(C(=O)COc3ccc(Cl)cc3)CC2)nc2ccccc2c1=O [erastin]	0.648	0.627
CC(=O)O[C@H](CC=C(C)C)C1=CC(=O)c2c(O)ccc(O)c2C1=O [Acetyl shikonin] + CCOc1ccccc1-n1c(C(C)N2CCN(C(=O)COc3ccc(Cl)cc3)CC2)nc2ccccc2c1=O [erastin]	0.617	0.877
CC(C)OC(=O)C(C)(C)Oc1ccc(C(=O)c2ccc(Cl)cc2)cc1 [Fenofibrate] + CCOc1ccccc1-n1c(C(C)N2CCN(C(=O)COc3ccc(Cl)cc3)CC2)nc2ccccc2c1=O [erastin]	0.878	0.646
